Compound activity (PubChem)
CHO-K1 Ca PAM: M1 PAM counterscreen hit in parental CHO-K1 cells; ATP EC20, Fluo-8 calcium fluorescence; 0% at ATP EC20, 100% at ATP max; activation, % at 3 µM; 0.02% of 360,000 active; AID 602247;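 active = activation above the run cutoff, the mean activation of all test compounds plus 3 SD, cut at about 40% in these data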;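 note: peak over basal fluorescence ratio in a 140 s read after ATP addition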
CHO-K1 Ca ag: counter-screen for M1 agonists: effect in parental CHO-K1 cells; Fluo-8 calcium fluorescence; scaled to maximal ATP response, vehicle zero; 0.48% of 360,000 active; activation, % at 3 µM; in the data active = activation above about 15%;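 note: untransfected CHO-K1 host cells lacking M1 receptor as counterscreen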
CHO-K1 Ca antag: counter-screen for M1 antagonists: effect in parental CHO-K1 cells | ATP-induced calcium, Fluo-8 fluorescence | inhibition, % at 3 µM | 0.6% of 360,000 active | AID 602250;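 active = inhibition above a per-plate cutoff, the plate's mean sample inhibition plus 3 SD, cut at about 24% in these data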;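 note: 0% = DMSO plus EC80 ATP and 100% = DMSO alone without ATP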
CHRM1 agonist: activates human CHRM1 receptor. 0.33% of 360,000 active. CHO-K1 hM1, Fluo-8 calcium fluorescence, agonist mode; 0% DMSO, 100% acetylcholine EC100. AID 588814. activation, % at 3 µM;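 active = activation above the run's mean compound activation plus 3 SD, cut at about 16% in these data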;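 note: peak over basal fluorescence ratio within a 140 s kinetic read after compound addition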
Target sequence (P11229 whole entry, looked up): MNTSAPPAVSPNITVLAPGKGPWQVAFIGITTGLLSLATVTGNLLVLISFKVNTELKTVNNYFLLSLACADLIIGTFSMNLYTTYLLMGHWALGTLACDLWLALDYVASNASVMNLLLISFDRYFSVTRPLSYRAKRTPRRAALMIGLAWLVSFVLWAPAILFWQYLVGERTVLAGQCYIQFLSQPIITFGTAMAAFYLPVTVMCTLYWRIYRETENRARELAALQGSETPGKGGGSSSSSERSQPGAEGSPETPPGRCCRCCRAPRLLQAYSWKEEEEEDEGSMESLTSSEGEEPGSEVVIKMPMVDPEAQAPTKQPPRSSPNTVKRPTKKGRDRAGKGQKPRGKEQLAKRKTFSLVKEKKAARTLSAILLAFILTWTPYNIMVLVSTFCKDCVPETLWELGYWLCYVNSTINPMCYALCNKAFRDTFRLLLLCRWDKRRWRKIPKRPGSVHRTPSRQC
CHRM1 PAM: potentiates human M1 receptor response to acetylcholine; activation, % at 3 µM; AID 588819; P11229; 0.088% of 360,000 active; CHO-K1 hM1, Fluo-8 calcium fluorescence, ACh EC20; 0% = ACh EC20, 100% = maximal ACh; in the data active = activation above about 19%, passing the limit was not always enough
CHRM1 antagonist: antagonists of human M1 muscarinic receptor. P11229. inhibition, % at 3 µM. AID 588852. CHO-K1 hM1, Fluo-8 calcium fluorescence, ACh EC80 antagonist. 1.3% of 360,000 active;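 active = percent inhibition above its own plate's cutoff, namely the mean of that plate's compound wells plus 3 SD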;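 note: peak over basal fluorescence ratio during 140 s after agonist addition; 0% = ACh EC80 plus DMSO and 100% = DMSO alone without agonist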
The depositor's hits bear a star. Most compounds without a hit are left out; they make up all but 2.4% or so of the library.

SMILES	CHO-K1 Ca PAM	CHO-K1 Ca ag	CHO-K1 Ca antag	CHRM1 agonist	CHRM1 PAM	CHRM1 antagonist
CCOc1cccc(C(=O)NC(=S)Nc2ccccc2)c1	18	0	-7	-10	-4	-3
COc1cccc(C(=O)C2CCCN(Cc3cccc(OCCO)c3)C2)c1 (stereo unspecified)	4	1	-6	-11	-4	2
Cc1cc(C)nc(/N=C(\N)Nc2ccc(-c3ccccc3)cc2)n1	-16	27*	10	5	-16	12
O=[N+]([O-])c1ccc(N2CCN(S(=O)(=O)c3ccccc3)CC2)cc1NCCN1CCOCC1	4	1	9	-6	11	-26
COc1ccc(-c2c3c([nH]c(=S)c2C#N)CCC3)cc1	-4	-1	26*	5	13	-17
C=C(C)Cn1c(=O)c(NC(=O)c2ccccc2)c2n(c1=S)CCC2	-4	0	-2	-4	-1	-13
COc1ccc(OC)c(C(C(=O)NC2CCCCC2)N(C(=O)c2snc(C(N)=O)c2N)c2ccccc2OC)c1 (stereo unspecified)	4	-1	1	3	21	-2
CCn1c(=O)cc(SCC(=O)N2CCN(c3ccccc3OC)CC2)c2ccccc21	9	7	-10	-2	-5	7
COc1ccc(C=NNC(=O)CCCCC(=O)NN=Cc2ccc(OC)cc2)cc1	6	0	-16	-2	7	-14
CCOC(=O)c1ccn(CSc2c(F)c(F)cc(F)c2F)n1	-12	0	21	-2	-14	33*
CN(C(=S)Nc1ccc(Oc2ccccc2)cc1)C1CCCCC1	7	4	13	-9	-26	39*
O=C(NC(=S)NC1CCS(=O)(=O)C1)c1ccccc1 (stereo unspecified)	19	0	-6	-1	2	-7
COC(=O)CCCCC(=O)OC	11	0	-13	5	18	-16
COc1cccc(OC)c1OCCCCN1CCCCC1	-12	0	8	-9	3	-11
O=c1c2c3c(sc2nc2n1CCCCC2)CCCCC3	-5	0	10	-9	-16	14
O=C1N/C(=N\S(=O)(=O)c2ccccc2)S/C1=C\c1cc([N+](=O)[O-])ccc1O	-6	19*	4	32*	-25	18
COC(=O)c1ccc2nc(NC(=O)COC(=O)CSc3nc(C)cc(C)n3)sc2c1	8	15*	14	-4	1	2
Cn1c(Cc2ccccc2)nnc1SCC(=O)c1ccc(Br)s1	8	0	-1	-7	-24	22*
CCOCCCNc1ncnc2c1[nH]c1ccccc12	2	6	4	-1	-9	18
Nc1nc(Nc2ccccc2)nc(N2CCOCC2)c1[N+](=O)[O-]	8	1	-1	1	5	-2
Cc1[nH]c2ccccc2c1/C=C/c1cc[n+](C)cc1	19	2	-6	0	11	-10
CCc1ccc(Cn2nnc(C(=O)Nc3cccc(C)c3)c2N)cc1	-10	1	4	9	7	-9
COC(=O)c1ccc(NC(=O)Nc2ccc([N+](=O)[O-])cc2)cc1	-6	16*	20	4	-11	24
O=C(Nc1ccc(S(=O)(=O)NCc2ccccc2)cc1)Nc1ccc2c(c1)OCO2	10	10	5	3	-12	27*
CCOc1ccc(-c2cc(C(=O)Nc3ccc4c(c3)OCCO4)c3ccccc3n2)cc1	5	3	30*	-2	2	11
SMILES	CHO-K1 Ca PAM	CHO-K1 Ca ag	CHO-K1 Ca antag	CHRM1 agonist	CHRM1 PAM	CHRM1 antagonist
Cc1cc(C)n2nc(S(=O)(=O)N(CC(C)C)CC(C)C)nc2n1	-8	0	25*	-4	-5	6
COc1ccc(C(=O)Nc2cccc(C(=O)N3CCN(C)CC3)c2)cc1	23	1	-13	-1	7	-12
CCCCCCCC[n+]1cccc(C(=O)N(CC)CC)c1	20	1	-11	-12	-1	-3
CCOC(=O)/C(=C\C=C1/Sc2cc(OCC)c(OCC)cc2N1CC)C(C)=O	-2	38*	18	44*	-15	24
Oc1ccc(Cl)cc1CNCc1ccc(Cl)cc1	12	4	-23	11	6	-8
NS(=O)(=O)c1ccc(NC(=O)C2Cc3ccccc3CN2C(=O)c2ccco2)cc1 (stereo unspecified)	-26	2	7	-3	-7	12
O=[N+]([O-])c1cccc(COc2ccc(CN3CCOCC3)cc2)c1	16	2	-13	-4	-26	49*
COc1ccc(NC(=O)CSc2ncccc2C(=O)OC(C)C)cc1OC	-9	9	27*	-1	-7	15
O=C(O)c1ccccc1-c1nnc2c(Cl)cc(C(F)(F)F)cn12	-2	0	12	0	5	95*
CC1(NC(=S)Nc2ccc(NC(=S)NC3(C)CCS(=O)(=O)C3)cc2)CCS(=O)(=O)C1 (stereo unspecified)	14	1	-2	17*	6	-7
C[C@H](CO)N1C[C@H](C)[C@@H](CN(C)S(=O)(=O)c2ccccc2)Oc2ccc(NC(=O)NC3CCCCC3)cc2C1=O	-11	0	7	-11	-31	39*
COc1cccc(NC(=O)CCc2nc(-c3ccccc3F)no2)c1	15	3	-2	1	9	-4
O=C(Nc1ccccc1-c1ccccc1)NC1CCN(CC(=O)N2CCOCC2)CC1	15	0	-14	-6	-17	35*
Cc1cc(C)c(C(=O)N2CCCC(C(=O)c3cc(F)ccc3F)C2)o1 (stereo unspecified)	10	0	-3	-11	10	-3
CCOc1cc(CNCCc2ccc(S(N)(=O)=O)cc2)cc(Cl)c1OCc1ccccc1	0	21*	-14	7	-19	32
CCCNC(=O)[C@@H]1CCCN1C(=O)C1CCN(S(=O)(=O)c2ccc(C)cc2)CC1	0	0	-2	-1	8	-5
Cc1nn(C)c(C)c1/C=N/NC(=O)C(C)(C)Oc1ccc(Cl)cc1	4	0	-6	-4	-7	13
CCCOc1ccc(OCCN2CCCC(C)C2)cc1 (stereo unspecified)	23	1	-13	-7	-23	28*
COc1ccc(NS(=O)(=O)c2ccc(-c3coc(C)n3)cc2)cc1OC	-29	20*	50*	5	-17	63*
O=c1c2ccc([N+](=O)[O-])cc2ncn1CCOc1ccc(Cl)cc1	0	6	4	-1	-15	44*
